Assay outcomes deposited in PubChem BioAssay by Broad Institute.
PGC1a acetyl inh – inhibitors of PGC1a acetylation signal, primary screen, cell-based, U2OS, AlphaScreen, inhibitor mode. AlphaScreen anti-acetyl-lysine; with virally co-expressed GCN5 acetyltransferase. inhibition, % at 15.6 µM. 350,000 tested, 0.17% active. AID 651687, 2012;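 active = every replicate shows inhibition of at least 40%; inconclusive = mean inhibition at least 40% but some replicate below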;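 also: 0% = neutral control wells and 100% = positive control wells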
EWS-Fli inh – EWS/Fli-driven NR0B1 reporter inhibitors, primary screen, A673 cells, NR0B1 luciferase, luminescence, MLPCN library; viability-normalised; inhibition, % at 12.6 µM; 350,000 tested, 0.67% active;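 active = mean inhibition of at least 50% after viability correction, with every replicate also passing that limit; inconclusive = mean reaches 50% but only one of two replicates passes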;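 also: firefly luciferase signal divided by Alamar Blue viability fluorescence both relative to DMSO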
rRNA inh HTS – reduced GFP signal of wild-type E. coli, primary screen, bacterial rRNA inhibitor project, GFP/RFP fluorescence, OD600, single point. E. coli WT GFP vs humanized-ribosome RFP mutants, 24 h; hits give low values; DMSO median 0, no signal -100. GFP signal change (wild-type ribosome), % (concentration not given with the values). 350,000 tested, 1.6% active. AID 720706, 2013;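 active = significant combined selectivity score with lowered wild-type GFP, culture density cut under 30%, mutant RFP and density less affected; inactive = any of these conditions unmet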
SIRT5 block – SIRT5 desuccinylase inhibitors, primary screen, biochemical, fluorescence imaging, single point, set 5; NAD-dependent protein deacylase sirtuin-5, mitochondrial (Homo sapiens), Q9NXA8; Purified SirT5, succinyl-peptide AMC, trypsin-coupled fluorescence; inhibition, % at 15 µM; 330,000 tested, 1.1% active; in the data active = inhibition above about 15%; inconclusive = no clear call, values can overlap the other calls
Target sequence (Q9NXA8 whole entry, looked up): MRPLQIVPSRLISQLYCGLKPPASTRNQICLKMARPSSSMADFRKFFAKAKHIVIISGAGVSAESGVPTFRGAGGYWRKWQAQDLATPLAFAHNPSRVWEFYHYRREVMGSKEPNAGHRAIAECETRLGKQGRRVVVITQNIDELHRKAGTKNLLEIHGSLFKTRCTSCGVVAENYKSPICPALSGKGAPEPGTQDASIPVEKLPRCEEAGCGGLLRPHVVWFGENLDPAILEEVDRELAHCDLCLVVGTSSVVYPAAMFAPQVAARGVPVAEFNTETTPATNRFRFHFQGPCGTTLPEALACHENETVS
PAX8 reporter – inhibitors of PAX8-driven TPO luciferase reporter, primary screen, RMG-I cells, single concentration. SteadyGlo, 24 h. AID 652154, 2013. 360,000 tested, 1.2% active. inhibition, % at 12.6 µM;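 active = mean replicate inhibition at least 60% with every replicate also reaching 60%; inconclusive = only one of the two criteria is met; inactive = mean below 60% and not all replicates reaching 60%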;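 also: luciferase light reporting Pax8 driven TPO promoter activity; plate controls were median of neutral control wells for no effect and mitoxantrone controls for full effect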
LGR2 antag – inhibitors of bursicon-induced LGR2 CRE-luciferase signal, primary screen, cell-based, HEK293, CRE-luciferase reporter, bursicon stimulation | 380,000 tested, 0.35% active | inhibition, % at 9.99 µM | Drosophila bursicon receptor LGR2 (rickets) | bursicon-stimulated, 4 h;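 active = drop in luminescence signal, shown as inhibition above about 50% in the replicate tests, limit read from the data, passing the limit was not always enough; inconclusive = probably only some replicates passing the limit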;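 also: agonist challenge used bursicon conditioned medium at about half maximal strength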
Starred values were filed as active, the others as inactive; ? = inconclusive; . = no result shown. An excerpt weighted towards active compounds, which were near 3.4% of everything screened.

SMILES	PGC1a acetyl inh	EWS-Fli inh	rRNA inh HTS	SIRT5 block	PAX8 reporter	LGR2 antag
O=C(NCC(F)(F)F)[C@@H]1[C@@H](CO)[C@@H]2Cn3c(cccc3=O)[C@@H]2N1Cc1cccc(F)c1	.	1	11	16*	-22	6
CCOC(=O)c1c(CS(=O)(=O)c2ccccc2)n(C)c2cc(Br)c(O)cc12	-20	7	-19*	18*	13	.
Cc1nnc(N/N=C/c2cc(C)n(-c3ccc(F)cc3)c2C)n1N	.	-8	-16	-3	120*	.
CCn1nnc(NC(=O)c2ccc([N+](=O)[O-])o2)n1	.	8	-23*	.	34	20
CN1Cc2c(N3CCOCC3)nc3sc(C(=O)c4ccccc4)c(N)c3c2CC1(C)C	.	2	-36*	3	13	11
O=C(Nc1ccn(Cc2ccccc2)n1)c1ccc2c(c1)OCO2	.	-59	-8	0	-126	-22
Cc1ccc(S(=O)(=O)/N=C2/C=C(Sc3ncn[nH]3)C(=O)c3ccccc32)cc1	77*	.	.	.	.	.
COc1ccccc1-c1ccc(C2[C@H]3CNC[C@@H]2N3C(=O)Nc2ccccc2Cl)cc1 (stereo partly drawn)	-1	62*	-59	6	-23	6
CO[C@@H]1CN(C)C(=O)c2cc(NC(=O)CC(F)(F)F)ccc2OC[C@H](C)N(C(C)=O)C[C@@H]1C	6	3	2	2	.	5
O=C(c1ccccc1F)N1C[C@@H]2O[C@H](CNS(=O)(=O)c3ccccc3)CC[C@@H]21	.	19	.	-3	.	.
O=C(c1ccccc1F)N1CCN(c2cccc(C(F)(F)F)c2)CC1	-6	.	.	.	.	.
Cc1ccnc(Nc2nc3ccccc3o2)n1	.	48	4	1	8	54*
COc1cccc(NC(=O)COC(=O)c2c(F)cccc2F)c1	.	.	.	.	-10	3
Cc1noc(C)c1NC(=O)N(C)C[C@@H]1Oc2ccc(NC(=O)Nc3cccc4ccccc34)cc2C(=O)N([C@@H](C)CO)C[C@@H]1C	19	7	1	0	5	-7
Cc1ccc(S(=O)(=O)Nc2ccc3c(c2)C(=O)N([C@@H](C)CO)C[C@@H](C)[C@@H](CN(C)Cc2ccc(C(=O)O)cc2)OCCCC[C@@H](C)O3)cc1	-8	-26	-2	3	-4	18
CCC(=O)N(C)C[C@@H]1Oc2ncc(C3=CCCC3)cc2C(=O)N([C@@H](C)CO)C[C@H]1C	1	1	1	-3	.	-12
Cc1ccccc1S(=O)(=O)NCC[C@H]1CC[C@H](NC(=O)C2CCC2)[C@H](CO)O1	-2	11	-1	4	-6	-13
Cc1ccccc1NS(=O)(=O)c1ccc(C(=O)NCC2CCCO2)cc1 (stereo not drawn)	.	-1	11	19*	0	-8
O=C(N/N=C/c1c[nH]c2ccccc12)c1cccs1	12	-40	-11	0	-84	-54
C[C@@H]1CN([C@@H](C)CO)C(=O)Cc2cc(NC(=O)Nc3ccc(C(F)(F)F)cc3)ccc2O[C@H]1CN(C)S(=O)(=O)c1ccc(F)cc1	8	0	-1	.	94*	11
Cc1ccc(C)c(OCCC(=O)Nc2cccc(S(=O)(=O)NC3=NCCCCC3)c2)c1	.	4	-22*	-4	6	-6
C[C@@H]1CCCCO[C@H](CN(C)C(=O)C2CCCCC2)[C@H](C)CN([C@H](C)CO)C(=O)c2cc(NC(=O)NC3CCCCC3)ccc2O1	.	-4	0	3	13	-1
COc1ccc(C(=O)C2CCN(CC(=O)Nc3cc(C)cc(C)c3)CC2)cc1	.	3	-31	-2	5	4
Cc1ccc(-n2ncc3c(N4CCCC(C)C4)ncnc32)c(C)c1 (stereo not drawn)	3	-75	-22	-1	-189	-71
C[C@H](CO)N1C[C@H](C)[C@@H](CN(C)Cc2ccc(C(F)(F)F)cc2)OCCCC[C@H](C)Oc2ccc(NC(=O)Nc3ccc4c(c3)OCO4)cc2C1=O	-6	18	4	5	60	26
SMILES	PGC1a acetyl inh	EWS-Fli inh	rRNA inh HTS	SIRT5 block	PAX8 reporter	LGR2 antag
Cc1ccc(C2(c3noc(CN(C)Cc4ccccn4)n3)CCCC2)cc1	.	8	-20	1	4	-6
O=C1/C(=C/c2ccc([N+](=O)[O-])cc2)Oc2cc(O)ccc21	.	-74	-37	16*	-171	-78
COc1ccc(S(=O)(=O)Nc2ccc3c(c2)C(=O)N([C@H](C)CO)C[C@H](C)[C@H](CN(C)Cc2ccc4c(c2)OCO4)O3)cc1	-3	11	4	16*	6	-7
CC(C)(C)OC(=O)NOCC(=O)N(Cc1ccccc1)CC(O)COc1ccccc1 (stereo not drawn)	13	-3	-18*	2	-16	-15
CCOC(=O)c1sc(Nc2nc(C)cc(OC)n2)nc1C	11	6	6	-8	25	3
O=[N+]([O-])c1cccnc1N1CCN(c2ccc(F)cc2)CC1	-3	-26	-32*	-2	-18	2
CC(=O)Nc1cccc(C(=O)/C=C/c2ccc(F)cc2)c1	-31	37	-1	2	35	7
COc1cccc(NC(=O)N[C@@H]2CC[C@@H](CC(=O)Nc3ccccc3)O[C@H]2CO)c1	-8	-4	-5	1	2	9
COc1ccc([N+](=O)[O-])cc1Nc1c2ccccc2nc2ccccc12	-10	45	7	1	31	4
COc1ccc(S(=O)(=O)N(C)C[C@H]2OCCCC[C@@H](C)Oc3ccc(NS(=O)(=O)c4ccc(F)cc4)cc3C(=O)N([C@H](C)CO)C[C@@H]2C)cc1	-6	-2	1	4	-5	0
O=C(CSc1ccccn1)N/N=C/c1cc([N+](=O)[O-])ccc1O	.	-8	-19*	2	6	6
CN1C(=O)c2ccccc2OC1(C)Cc1ccccc1 (stereo not drawn)	.	11	-21*	-3	13	7
O=[N+]([O-])c1ccc(Sc2ccccn2)nc1	3	2	.	-5	1	.
Nc1ccc(S(=O)(=O)Nc2nccs2)cc1N=Nc1ccccc1[N+](=O)[O-]	-1	9	-20*	9	7	-28
